# Assay outcomes deposited in PubChem by National Center for Advancing Translational Sciences (NCATS).
# ERK EGF block: inhibitors of EGF-stimulated ERK signaling pathway. AID 1454. Potency, µM (highest dose often 11.5 µM), for the others: top-dose activity change, negative = inhibition, hits mostly inhibitors. HEK293-V1b, EGF-stimulated phospho-ERK AlphaScreen. 130,000 tested, 0.41% active; active = well fitted inhibition curve with a large enough effect;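 also: plate controls were stimulated vehicle wells for no effect and unstimulated vehicle basal for full effect; nearly all actives have a fitted effect of over 55% in size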
#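 HEK293 cells stably expressing V1b receptor, serum-reduced (1% FBS) overnight, got compound for 30 min at 37C, then 25 nM EGF for 5 min. Lysate phospho-ERK read by AlphaScreen SureFire; AC50 from Hill fits.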
# The depositor's hits bear a star; ! = a repeat was not active; [ ] = another dose, or the depositor's remark. The full list was thinned out, with hits kept by preference. Potency is read from the fitted curve at half-maximal effect.
SMILES,ERK EGF block
S=C(S)O[C@@H]1C[C@@H]2C[C@H]1[C@@H]1CCC[C@H]21,7%
COc1ccc(C(=O)NCCN2CCOCC2)cc1OC,-9%
CN1C(=O)/C(=C/c2cc(C(C)(C)C)c(O)c(C(C)(C)C)c2)NC1=S,-1%
Cc1cc(C)cc(NC(=S)NCCSc2ccc(Cl)cc2)c1,2%
CCCCn1c(SCC(=O)c2ccc3c(c2)NC(=O)CO3)nc2cc(S(N)(=O)=O)ccc21,4%
O=[N+]([O-])c1cc(-n2cccc2)ccc1N1CCOCC1,28µM*
COc1ccc(-c2cn[nH]c2C)cc1OC,-11%
CC1=CC(=Nc2c(C)n(C)n(-c3ccccc3)c2=O)C=C(C)C1=O,1%
COc1ccccc1/C=C(\NC(=O)c1ccc(OC)c(OC)c1)C(=O)Nc1cc([N+](=O)[O-])ccc1C,-1%
CC1=NN(c2ccccc2)C(=O)C1N=Nc1ccccc1 (configuration not stated),11µM*
O=[N+]([O-])/C(C(Cl)=C(Cl)Cl)=C(/Sc1ccccc1)N1CCCCC1,-8%[57.5 µM]
Cc1cc(O)c(C(C)C)cc1NC(=O)c1ccccc1Cl,-3%
COC(=O)C1(C)C=C2C(=C(c3ccccc3)C(=O)C2C)CN1 (configuration not stated),10%
Clc1ccccc1-c1ncc2ccccn12,-1%
CCCCCCNC(=O)n1cc(F)c(=O)[nH]c1=O,5%
CC(C)C1NC(=O)[C@H](CCCCN)NC(=O)[C@@H](Cc2c[nH]c3ccccc23)NC(=O)[C@H](Cc2ccc(O)cc2)NC(=O)[C@H](C)N(C)C(=O)[C@H](Cc2ccccc2)NC1=O (some centres not stated),21%
COc1ccc2[nH]c3c(NCCC4=CCCCC4)ncnc3c2c1,20µM*
COCCn1c(=O)c(CCc2ccccc2)nc2cnc(Oc3cccc(Cl)c3)nc21,0%
COCC(=O)N1CCC2(CCCN(c3ccc(-c4ccccc4)cc3)C2)CC1,17%
CC(C)OC(=O)[C@@H]1C=C[C@H](C)[C@@H](CCCCOCc2ccccc2)O1,2%
O=C(c1ccc(Cl)cc1)C1CCCN(Cc2cccn2-c2cccnc2)C1 (configuration not stated),-5%
O=C(OCC1OC(OC(=O)c2cc(O)c(O)c(OC(=O)c3cc(O)c(O)c(O)c3)c2)[C@@H](OC(=O)c2cc(O)c(O)c(OC(=O)c3cc(O)c(O)c(O)c3)c2)C(OC(=O)c2cc(O)c(O)c(OC(=O)c3cc(O)c(O)c(O)c3)c2)C1OC(=O)c1cc(O)c(O)c(OC(=O)c2cc(O)c(O)c(O)c2)c1)c1cc(O)c(O)c(OC(=O)c2cc(O)c(O)c(O)c2)c1 (some centres not stated),7.9µM*
COC(=O)[C@@H]1C[C@@]2(O)[C@H](O)[C@H](O)[C@H](O)C[C@H]2N1CC(c1ccccc1)c1ccccc1,0%
c1ccc(-c2csc3ncnc(NCC4COc5ccccc5O4)c23)cc1 (configuration not stated),14µM*
O=C(/C=C/c1ccc(Cl)cc1Cl)NC(=S)Nc1ccc(CN2CCOCC2)cc1,3%
SMILES,ERK EGF block
Cc1cccc(CNc2ccnc(-c3cccc(NS(C)(=O)=O)c3)n2)c1,34%
NC(=S)N=Nc1c(O)[nH]c2ccccc12,7%
O=C(Nc1cccc(F)c1)N1CCC2(CC1)CCN(C(=O)c1ccncc1)CC2,1%
O=[N+]([O-])c1cccc(-c2ncc3ccccn23)c1,-22%
O=C(NC(n1ccc(=O)[nH]c1=O)C(Cl)(Cl)Cl)C12CC3CC(CC(C3)C1)C2 (configuration not stated),4%[57.5 µM]
C=C(CO)C1Cc2c(ccc3c2OC2COc4cc(OC)c(OC)cc4C2C3=O)O1 (configuration not stated),-9%
CN1CCN(C2=C(NS(=O)(=O)c3cccs3)C(=O)c3ccccc3C2=O)CC1,-8%[57.5 µM]
COC(=O)Cc1ccc(NC(=S)NCCSc2ccc(Cl)cc2)cc1,28µM*
CCCN1C(=O)/C(=C/c2ccc(N3CCOCC3)cc2)NC1=S,-4%
O=C(O)c1ccc(/C=N/N2CCN(Cc3cccc4ccccc34)CC2)cc1,0%
CC(=O)Nc1ccc(Nc2ccc3c4c(cc(=O)n3C)-c3ccccc3C(=O)c24)cc1,8%
COc1c(CO)cc(CO)cc(CO)c1=O,-7%
COc1ccc2nc3cc(Cl)ccc3c(Nc3cc(C(C)C)c(O)cc3C)c2c1,18µM*
O=C(Nc1cccc(Br)c1)c1ccc(OC2CSC2)cc1,25µM*
COc1cccc([C@@H]2Oc3ccc(Br)cc3C[C@H]2O)c1,2%
Cc1[nH]n(-c2ccccc2)c(=O)c1N=O,-8%
Oc1cc2c(cc1O)C1c3ccc(O)c(O)c3OCC1(O)C2 (configuration not stated),11µM*!
C=C(C)C1Cc2c(ccc(C(=O)O)c2O)O1 (configuration not stated),-7%
Cc1ccc(-n2[nH]c(C)c(/C=N/Nc3ccc([N+](=O)[O-])cc3[N+](=O)[O-])c2=O)cc1C,16µM*
O=S(=O)(O)c1ccc(N=Nc2ccccc2)cc1,-3%[57.5 µM]
Cc1ccc(C(=O)OC[C@H]2O[C@H](Cl)C[C@@H]2OC(=O)c2ccc(C)cc2)cc1,1%
Cc1cccc(N2CCN(C(=S)c3ccc([N+](=O)[O-])cc3)CC2)c1,18µM*
CCOC(=O)N1CCc2c(sc(NC(=O)CN3CCOCC3)c2C#N)C1,-8%[57.5 µM]
Cc1ccc(/C=C2\C(=O)Nc3ccccc32)o1,4%
O=C(c1ccccc1)[C@@H]1O[C@H]1c1ccc(-c2ccccc2)cc1,-13%
SMILES,ERK EGF block
CC(C)C[C@@H](CC(=O)N[C@@H](CCC(=O)O)CC(=O)O)NC(=O)[C@@H]1CNCC[C@H]1NC(=O)C[C@H](CCCN)NC(=O)C[C@H](Cc1c[nH]c2ccccc12)NC(=O)[C@@H]1CNCC[C@H]1N,0%
COc1ccc(N2C(=O)CN(Cc3cc(OC)c(OC)c(OC)c3)C2=S)cc1,-5%
Cc1cccc(CN2CCN([C@@H](c3ccccc3)c3ccc(Cl)cc3)CC2)c1,-2%[25.7 µM]
CN(C(=O)COC(=O)c1ccc2c(c1)OCCO2)c1ccccc1,-13%
CCN1C(=O)/C(=C\c2ccncc2)SC1=S,-15%[57.5 µM]
N[C@]1(C(=O)O)CCc2cc(C(=O)O)ccc21,0%
OC(CNCCc1ccc(C(F)(F)F)cc1)COc1ccc2ccccc2c1 (configuration not stated),35µM*
CC(=O)NCCNc1nc(-c2ccccc2Cl)nc2ccccc12,29%
O=C(CN1CCc2ccccc21)NN1CC(=O)N(c2ccc(Cl)cc2)CC1=O,18µM*
O=C1C(NS(=O)(=O)c2ccccc2)=C(N2CCN(c3ccc(F)cc3)CC2)C(=O)c2ccccc21,25µM*
COc1cccc([C@@H]2Oc3ccc(Br)cc3C(=O)[C@H]2OC(=O)Nc2ccc(C)c(Br)c2)c1,4%
CCN1C(=O)S/C(=C/c2cn(C)c3ccccc23)C1=O,12%
OCCCNc1ncnc2sc(-c3ccccc3)cc12,6%
Cc1ccc(N=Nc2c(C)[nH]n(-c3ccccc3)c2=O)c(C)c1,2%
Cc1sc2ncnc(N/N=C/c3cccc(O)c3)c2c1C,15%
CCCN1C(=O)/C(=C/c2ccc(OCC(=O)OCC)cc2)NC1=S,32µM*
CC(=O)CC(C)(C)S(=O)(=O)c1ccc(Oc2ccc(S(=O)(=O)C(C)(C)CC(C)=O)cc2)cc1,-9%
CN(O)/C=N/C(=S)Nc1ccc(Cl)cc1Cl,9%
Cn1nc(-c2ccc(N3CCN(CCO)CC3)c([N+](=O)[O-])c2)c2ccccc2c1=O,-8%
COc1ccc2c(c1)C(=O)[C@@H](OC(=O)NCc1ccco1)[C@H](c1ccc(OC)c(Br)c1)O2,-17%
O=C(O)c1ccc(C(=O)C(=O)c2ccccc2)cc1,0%[57.5 µM]
CN1/C(=C/c2cc[n+](C)c3ccccc23)C=Cc2ccccc21,10µM*
CS(=O)(=O)N1CCC2(CCCN(Cc3ccccc3)C2)CC1,13%
O=[N+]([O-])c1ccc(Nc2ccccn2)c([N+](=O)[O-])c1,-9%
CCOC(=O)C1CCCN(C(=O)c2ccc3c(c2)N(Cc2ccccc2)C(=O)c2ccccc2S3=O)C1 (configuration not stated),18%
